# PubChem BioAssay (NCATS)
# Inconclusive results are not listed. Values without a mark were called inactive. Calls of active or inactive are those of the source. Calls follow the shape of the dose curve; as a rule, active = well fitted cell-killing curve with a large enough effect; inconclusive = small, poorly fitted or top-dose-only effect, or effect the other way; inactive = flat fitted curve, though single readings scatter.
# Assay: Cell Viability - LYMP2-003 (AID 965);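 also: cells exposed to compounds for 24 h before reading; nearly all actives have a fitted effect of over 50% in size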;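 as to activity change, negative = cytotoxicity: 0% = DMSO only and full effect = 92 µM tetraoctylammonium bromide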
# Conditions: LYMP2-003 lymphoblastoid cell viability; series mostly up to 92.2 µM; activity change, negative = cytotoxicity: at the top concentration
# Text: NIH Chemical Genomics Center [NCGC]
# NIH Molecular Libraries Screening Centers Network [MLSCN]
# National Institutes of Environmental Health Sciences [NIEHS]
# National Toxicology Program [NTP]
# We have developed a 1536-well cell-based assay for quantitative high throughput screening (qHTS) against a number of cell lines to determine in vitro cytotoxicity of small molecules. This particular assay uses a human lymphoblastoid cell line (LYMP2-003) purchased from Coriell Institute for Medical Research.
# NCGC Assay Protocol Summary:
# The CellTiter-Glo luminescent cell viability assay (Promega) is a homogeneous method to measure the number of viable cells in culture. The end point readout of this assay is based on quantitation of intracellular ATP, an indicator of metabolic activity, using the luciferase reaction. Luciferase catalyzes the oxidation of beetle Luciferin to oxyluciferin and light in the presence of ATP. The luminescent signal is proportional to amount of ATP present.
# Using the CellTiter-Glo luminescent cell viability assay, the amount of cellular ATP was measured in the lymphoblastoid cell line with complete culture medium following compound treatment for 24 hours. The assay was performed in opaque white Kalypsys 1536-well plates. In the screen, tetraoctylammonium bromide was used as positive control. Library compounds were measured for their ability to cause acute toxicity in the cell line, as reflected by a decrease in intracellular ATP levels, in a concentration-dependent manner. […] AC50 values were determined from concentration-response data modeled with the standard Hill equation.
# qHTS protocol for CellTiter Glo lymphoblastoid cellular assay
# [Step] [Parameter] [Value] [Description]
# 1. Reagent; 5 uL; 2500 lymphoblastoid cells/well
# 2. Time; 5 hr; 37 C incubation
# 4. Controls; 23 nL; Tetraoctylammonium bromide 6.4pM to 92 uM
# 5. Time; 24 hr; 37 C incubation
# 6. Reagent; 5 uL; CellTiter Glo reagent
# 7. Time; 30 min; Room Temperature
# 8. Detection; Luminescence; Viewlux plate reader
# Keywords: cell viability, cytotoxicity, lymphoblastoid cell line, luminescence, NTPHTS, NTPHTS_NCGC, NIEHS, DSSTox, MLSMR, MLSCN, NIH Roadmap, qHTS, NCGC
# Potency is read from the fitted curve at half-maximal effect.
SMILES,"activity change, negative = cytotoxicity [%]",Potency
COC(=O)c1ccccc1O,18.7,
C=C1C(CCl)(CCl)C2(Cl)C(Cl)C(Cl)C1(Cl)C2(Cl)Cl (centres undefined),,50.1 µM (active)
ClC(Cl)Cl,13.7,
CC1=CCC2CC1C2(C)C (centres undefined),8.04,
C[C@H](CCC(=O)O)[C@H]1CC[C@H]2[C@@H]3CC[C@@H]4C[C@H](O)CC[C@]4(C)[C@H]3C[C@H](O)[C@]12C,8.48,
c1ccc2ccccc2c1,5.42,
C/C=C/C=C/C(=O)O,20.1,
Cc1ccc(S(=O)(=O)O)cc1C,8.47,
CC(C)O,-14.5,
O=P(O)(O)O,5.4,
OC[C@H]1O[C@@H]2O[C@H]3[C@H](O)[C@@H](O)[C@@H](O[C@H]4[C@H](O)[C@@H](O)[C@@H](O[C@H]5[C@H](O)[C@@H](O)[C@@H](O[C@H]6[C@H](O)[C@@H](O)[C@@H](O[C@H]7[C@H](O)[C@@H](O)[C@@H](O[C@H]1[C@H](O)[C@H]2O)O[C@@H]7CO)O[C@@H]6CO)O[C@@H]5CO)O[C@@H]4CO)O[C@@H]3CO,22.2,
Cc1ncc[nH]1,24.1,
CC[C@H]1OC(=O)[C@H](C)[C@@H](O[C@H]2C[C@@](C)(OC)[C@@H](O)[C@H](C)O2)[C@H](C)[C@@H](O[C@@H]2O[C@H](C)C[C@H](N(C)C)[C@H]2O)[C@](C)(O)C[C@@H](C)CN(C)[C@H](C)[C@@H](O)[C@]1(C)O,-2.04,
CC/C=C\C/C=C\C/C=C\CCCCCCCC(=O)O,,39.8 µM (active)
NC(N)=O,9.32,
CC1=CC(=O)NS(=O)(=O)O1,7.44,
CC(C)(C)CC(C)(C)c1ccc(OCCO)cc1,-16.2,

SMILES,"activity change, negative = cytotoxicity [%]",Potency
CCCCC,22.1,
OCc1ccccc1,17.2,
Nc1ncnc2c1ncn2[C@H]1CC[C@@H](CO)O1,6.77,
CO,15.3,
O.O.O.O.O.O.O.O=S(=O)([O-])[O-].[Co+2],-19.3,
Nc1ccc(N=Nc2ccccc2)c(N)n1,-8.53,
CCOC(C)OCC,2.97,
CO/N=C(/C(=O)N[C@@H]1C(=O)N2C(C(=O)O)=C(COC(N)=O)CS[C@H]12)c1ccco1,-5.08,
OB(O)O,4.13,
O=c1n(CC2CO2)c(=O)n(CC2CO2)c(=O)n1CC1CO1 (centres undefined),,31.6 µM (active)
Nc1nccs1,7.1,
NCCN,26,
OCC(O)CO,,inactive
C[C@H](CCC(=O)O)[C@H]1CC[C@H]2[C@@H]3[C@H](O)C[C@@H]4C[C@H](O)CC[C@]4(C)[C@H]3C[C@H](O)[C@]12C,6.4,
OCl,23.1,
Oc1ccc(/C=C/c2cc(O)cc(O)c2)cc1,-7.47,
CCCCO,,inactive
